In PubChem BioAssay (NCI):
This is part of a sample that, as a whole, favours compounds with a hit. Of some 83,000 tested, about 20% had one in any assay.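 Cells were grown in 96-well plates and exposed to the test compound at a single concentration for 48 hours; results are reported as percent growth, with values below 10 considered active.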 Active and inactive are the calls of the source.

How the values were obtained:
Experiment in all cases: NCI-60 one-dose screen, 48 h (100 = growth as untreated, 0 = no growth, -100 = all killed)
Settings in all cases: 10 µM unless noted
DU-145 prostate = tested on: DU-145 prostate
K-562 leukemia = tested on: K-562 leukemia
MALME-3M melanoma = tested on: MALME-3M melanoma
MDA-MB-231 breast = tested on: MDA-MB-231 breast
RXF 393 renal = tested on: RXF 393 renal
SF-268 CNS = tested on: SF-268 CNS
SF-295 CNS = tested on: SF-295 CNS
SF-539 CNS = tested on: SF-539 CNS
UACC-257 melanoma = tested on: UACC-257 melanoma
M14 melanoma = tested on: M14 melanoma

Measured: growth

N[C@@H]1CCN(C(=O)c2cc3cc(Cl)c(F)c(F)c3[nH]2)C1
inactive: DU-145 prostate 102% | K-562 leukemia 83.4% | MALME-3M melanoma 97.8% | MDA-MB-231 breast 79.6% | RXF 393 renal 87.1% | SF-268 CNS 79.8% | SF-295 CNS 94.9% | SF-539 CNS 86.8% | UACC-257 melanoma 99.7% | M14 melanoma 89.8%

COc1ccc(S(=O)(=O)NCCCNc2nccc(-n3ccc4cccnc43)n2)cc1
inactive: DU-145 prostate 91.7% | K-562 leukemia 77.7% | MALME-3M melanoma 121% | MDA-MB-231 breast 91.1% | RXF 393 renal 95.5% | SF-268 CNS 89.6% | SF-295 CNS 94.7% | SF-539 CNS 100% | UACC-257 melanoma 111%

O=c1ccn(-c2ncnc3nc[nH]c23)cc1
inactive: DU-145 prostate 101% | K-562 leukemia 89.9% | MALME-3M melanoma 68.8% | MDA-MB-231 breast 101% | RXF 393 renal 79.6% | SF-268 CNS 95.2% | SF-295 CNS 115% | SF-539 CNS 96.4%
active: UACC-257 melanoma 3.23%

Cc1cc(C2=NNC(=O)Cc3cc4c(cc32)OCCO4)cc(C)c1N
inactive: DU-145 prostate 19.3% | K-562 leukemia 25.5% | MALME-3M melanoma 32.3% | MDA-MB-231 breast 67.5% | RXF 393 renal 37.7% | SF-268 CNS 44.6% | SF-295 CNS 17.1% | SF-539 CNS 19.4% | UACC-257 melanoma 60.1% | M14 melanoma 13.4%

CCN(CC)CCOc1ccc(/C(=C(/C)c2ccccc2)c2ccc(OC(C)=O)cc2)cc1
inactive: DU-145 prostate 105% | K-562 leukemia 87.2% | MALME-3M melanoma 99.1% | MDA-MB-231 breast 108% | RXF 393 renal 100% | SF-268 CNS 93.2% | SF-295 CNS 103% | SF-539 CNS 101% | UACC-257 melanoma 120% | M14 melanoma 98.3%

COc1ccc(/C=C(\C#N)c2cc(OC)c3c(c2)OCO3)cc1
inactive: MALME-3M melanoma 54.2% | MDA-MB-231 breast 10.4% | RXF 393 renal 21.4% | SF-268 CNS 26.9% | UACC-257 melanoma 84% | M14 melanoma 12.1%
active: DU-145 prostate -12.7% | K-562 leukemia 9.08% | SF-295 CNS 4.91% | SF-539 CNS 4.3%

CCOC(=O)c1cn2c3c(cc(C)cc3c1=O)C(=O)/C(=C/c1ccccc1)C2
inactive: DU-145 prostate 106% | K-562 leukemia 79.7% | MALME-3M melanoma 112% | MDA-MB-231 breast 87.2% | RXF 393 renal 74.6% | SF-268 CNS 95.7% | SF-295 CNS 92.6% | SF-539 CNS 87.8% | UACC-257 melanoma 78.4% | M14 melanoma 101%

NC1=NC(SCc2ccccc2CCl)c2ncn(Cc3ccccc3CCl)c2N1 (centres undefined)
inactive: DU-145 prostate 64% | K-562 leukemia 21.9% | MALME-3M melanoma 19.4% | MDA-MB-231 breast 47.5% | SF-268 CNS 54.9% | SF-295 CNS 101% | SF-539 CNS 69.4% | UACC-257 melanoma 42.5% | M14 melanoma 40%
active: RXF 393 renal -4.55%

COc1cc(/C=C/C(=O)/C=C/c2cc(OC)c3c(c2)OCO3)cc2c1OCO2
inactive: DU-145 prostate 107% | K-562 leukemia 50.9% | MALME-3M melanoma 98.2% | MDA-MB-231 breast 80.2% | RXF 393 renal 72.4% | SF-268 CNS 88.7% | SF-295 CNS 94.5% | SF-539 CNS 100% | UACC-257 melanoma 103% | M14 melanoma 31.2%

Cc1cc(N/N=C/c2nc(-c3ccc(Br)cc3)oc2C)c2cc(Br)ccc2n1
inactive: DU-145 prostate 34.6% | MALME-3M melanoma 17.4% | MDA-MB-231 breast 55.9% | RXF 393 renal 92.8% | SF-268 CNS 75.1% | SF-295 CNS 96.7% | SF-539 CNS 89% | UACC-257 melanoma 95.8% | M14 melanoma 57.5%
active: K-562 leukemia -29.2%

Cc1nc2ncccc2nc1Nc1ccc(S(=O)(=O)Nc2cncs2)cc1
inactive: DU-145 prostate 107% | K-562 leukemia 109% | MALME-3M melanoma 103% | MDA-MB-231 breast 84% | RXF 393 renal 112% | SF-268 CNS 98.2% | SF-295 CNS 107% | SF-539 CNS 106% | UACC-257 melanoma 101% | M14 melanoma 99.6%

CC1CCC(C)N(C)C1 (centres undefined)
inactive: DU-145 prostate 122% | K-562 leukemia 98.9% | MALME-3M melanoma 101% | MDA-MB-231 breast 98.2% | RXF 393 renal 100% | SF-268 CNS 108% | SF-295 CNS 116% | SF-539 CNS 103% | UACC-257 melanoma 105%

CC(C)CC1NC(C)(C)CO1 (centres undefined)
inactive: DU-145 prostate 117% | K-562 leukemia 125% | MALME-3M melanoma 124% | MDA-MB-231 breast 106% | RXF 393 renal 109% | SF-268 CNS 102% | SF-295 CNS 131% | SF-539 CNS 126% | UACC-257 melanoma 112%

CCCCCCCCCCCC(=O)NCCC[N+](C)(C)CC(=O)[O-]
inactive: DU-145 prostate 101% | K-562 leukemia 83.3% | MALME-3M melanoma 108% | MDA-MB-231 breast 90.5% | RXF 393 renal 77.2% | SF-268 CNS 85.5% | SF-295 CNS 101% | SF-539 CNS 94.3% | UACC-257 melanoma 98.3% | M14 melanoma 98.6%

Cn1cnc2c(N3CCN(C(=O)OCc4ccc5c(Cl)cc(Cl)c(O)c5n4)CC3)nc(Cl)nc21
inactive: DU-145 prostate 61.1% | K-562 leukemia 44.9% | MALME-3M melanoma 85.2% | MDA-MB-231 breast 83% | RXF 393 renal 74.4% | SF-268 CNS 59.5% | SF-295 CNS 38.7% | SF-539 CNS 82.7% | UACC-257 melanoma 89.6% | M14 melanoma 66.1%

COP(=O)(OC)/C(=N\NS(=O)(=O)c1ccc(C)cc1)c1ccccc1
inactive: DU-145 prostate 106% | K-562 leukemia 120% | MALME-3M melanoma 104% | MDA-MB-231 breast 119% | RXF 393 renal 76.6% | SF-268 CNS 119% | SF-295 CNS 117% | SF-539 CNS 95% | UACC-257 melanoma 112% | M14 melanoma 93.3%

O=C(/C=C\c1cccc([N+](=O)[O-])c1)/C=C/c1cccc([N+](=O)[O-])c1
inactive: DU-145 prostate 93.1% | K-562 leukemia 70.5% | MALME-3M melanoma 110% | MDA-MB-231 breast 90.1% | RXF 393 renal 79.6% | SF-268 CNS 78.5% | SF-295 CNS 100% | SF-539 CNS 101% | UACC-257 melanoma 90.2%

Cc1nn(-c2ccc([N+](=O)[O-])cc2)c2ncnc(NCCc3ccccc3)c12
inactive: DU-145 prostate 110% | K-562 leukemia 76.8% | MALME-3M melanoma 121% | MDA-MB-231 breast 102% | RXF 393 renal 102% | SF-268 CNS 94.7% | SF-295 CNS 111% | SF-539 CNS 99.5% | UACC-257 melanoma 106%

CC(NNC(C)c1ccccc1)c1ccccc1 (centres undefined)
inactive: DU-145 prostate 110% | K-562 leukemia 114% | MALME-3M melanoma 123% | MDA-MB-231 breast 113% | RXF 393 renal 116% | SF-268 CNS 109% | SF-295 CNS 111% | SF-539 CNS 101% | UACC-257 melanoma 109% | M14 melanoma 101%

CCOC(=O)c1cc(C(=O)c2cc(OC)c(OC)c(OC)c2)n2c1ccc1ccccc12
inactive: DU-145 prostate 22.1% | K-562 leukemia 12.3% | MALME-3M melanoma 19.9% | MDA-MB-231 breast 49.8% | SF-268 CNS 49.6% | SF-295 CNS 22.4% | UACC-257 melanoma 63.6% | M14 melanoma 10.7%
active: RXF 393 renal -9.46% | SF-539 CNS -13.4%

C=C(C)[C@@H]1C[C@@H]2Cc3ccc(Cl)c(C)c3N1O2
inactive: DU-145 prostate 97.3% | K-562 leukemia 91.3% | MALME-3M melanoma 120% | MDA-MB-231 breast 91.5% | RXF 393 renal 99.4% | SF-268 CNS 96.8% | SF-295 CNS 95.4% | SF-539 CNS 90.8% | UACC-257 melanoma 90% | M14 melanoma 105%

CC(C)(C)N1CCC1C(N)=O (centres undefined)
inactive: DU-145 prostate 108% | K-562 leukemia 97.7% | MALME-3M melanoma 90.3% | MDA-MB-231 breast 112% | RXF 393 renal 103% | SF-268 CNS 102% | SF-295 CNS 106% | SF-539 CNS 97.7% | UACC-257 melanoma 96% | M14 melanoma 78.6%

CCOc1cc2c(Cl)ncnc2c(OCC)c1OCC
inactive: K-562 leukemia 19.5% | MALME-3M melanoma 83.8% | MDA-MB-231 breast 77.7% | SF-268 CNS 33.9% | SF-295 CNS 96.1% | SF-539 CNS 92.5% | M14 melanoma 73.7%
active: DU-145 prostate -56.1% | RXF 393 renal -5.68% | UACC-257 melanoma -17%

O=C(NNC(=S)Nc1ccccc1)c1cc2ccc1CCc1ccc(cc1)CC2
inactive: DU-145 prostate 77.5% | K-562 leukemia 43.4% | MALME-3M melanoma 74.8% | MDA-MB-231 breast 77.2% | RXF 393 renal 83.7% | SF-268 CNS 76.6% | SF-295 CNS 49.5% | SF-539 CNS 82.9% | UACC-257 melanoma 85.8% | M14 melanoma 56%

COc1ccc2c(c1)NC1=C(C(=O)OC1)C2c1cc(OC)c2c(c1)OCO2 (centres undefined)
inactive: K-562 leukemia 10.8% | MALME-3M melanoma 52.7% | MDA-MB-231 breast 11.3% | RXF 393 renal 28% | SF-268 CNS 22.8% | UACC-257 melanoma 71.6%
active: DU-145 prostate -20.6% | SF-295 CNS 6.7% | SF-539 CNS 6.15% | M14 melanoma 5.09%

COc1ccc(-c2[nH]nc(N)c2-c2cc(OC)c3c(c2)OCO3)cc1
inactive: DU-145 prostate 92.3% | K-562 leukemia 22.4% | MALME-3M melanoma 46.9% | MDA-MB-231 breast 43% | RXF 393 renal 95.9% | SF-268 CNS 64.9% | SF-295 CNS 53.9% | SF-539 CNS 59.3% | UACC-257 melanoma 79.3% | M14 melanoma 22.1%

CCN(CC)c1ccc2[nH]c3c(C(N)=O)cc(=O)c(=O)c=3oc2c1
active: DU-145 prostate -1.89% | K-562 leukemia 9.48% | MALME-3M melanoma -59.9% | RXF 393 renal -24.5% | SF-295 CNS -9.14% | SF-539 CNS -28.3% | UACC-257 melanoma -29.2% | M14 melanoma -7.36%
inactive: MDA-MB-231 breast 18% | SF-268 CNS 10.5%

c1coc(CNc2ccnc(Nc3ccc(OCCN4CCCCC4)cc3)n2)c1
inactive: DU-145 prostate 91.6% | K-562 leukemia 27.6% | MALME-3M melanoma 110% | MDA-MB-231 breast 82.6% | RXF 393 renal 71.3% | SF-268 CNS 90.4% | SF-295 CNS 95.1% | SF-539 CNS 76.4% | UACC-257 melanoma 87.3% | M14 melanoma 102%
